Out of some 1,300 compounds screened, about 270 (21%) were called active. These entries were drawn from the full list. Potency and affinity values are given separately. Unmarked numbers belong to inactive results. No rule for the calls is given here.
experiment: SK-MEL-5 parental cell viability loss, dose response, orthogonal assay for MITF inhibitor project, CellTiter-Glo, cherry-picked, set 3 (AID 493240); details: SK-MEL-5 viability, ATP luminescence (CellTiter-Glo), 24 h; series mostly up to 35 µM; activity change, negative = viability loss: at the top concentration

| SMILES | activity change, negative = viability loss |
| --- | --- |
| O=Cc1ccc(N2Cc3ccccc3C2)cc1 | -7.44% |
| Cc1ccc(C(=O)c2coc3ccc(O)c(Cl)c23)cc1 | 12.7% |
| COCc1cc(C)nc2sc(C(=O)Nc3cccc(OC)c3)c(N)c12 | -11.7% |
| COc1ccc(CNC(=O)CN2C(=O)C3C4C=CC(C4)C3C2=O)cc1 (stereo not given) | 0.978% |
| CN(C)CC1CC/C(=C\c2ccc(O)cc2)C1=O (stereo not given) | -22.2% |
| Cc1cc(NC(=O)c2ccc(Cl)cc2Cl)no1 | 14.1% |
| N/C(=N\OC(=O)c1ccncc1)c1cccc([N+](=O)[O-])c1 | -2.01% |
| O=[N+]([O-])/C=C\c1ccc(N2CCOCC2)cc1 | -35.8% |
| COc1cccc2sc(N3CCN(C(=O)c4ccc([N+](=O)[O-])o4)CC3)nc12 | -18.1% |
| Oc1c(Cl)cc(Cl)cc1/C=N/Nc1ncc(Br)cn1 | -3.51% |
| O=C(Cc1cccs1)NCc1ccc(Cl)cc1Cl | -5.37% |
| c1ccc(OCc2nc3ccccc3[nH]2)cc1 | -20.8% |
| CC(=O)c1c(C)[nH]c(C(=O)Nc2ccc(C)c(C)c2)c1C | -11.8% |
| BrC(=C\c1ccccc1)/C=N/n1cnnc1 | -22.9% |
| Cc1cc2ncn(/N=C/c3ccc([N+](=O)[O-])o3)c2cc1C | -20.7% |
| CN(C(=O)/C=C/c1ccc([N+](=O)[O-])s1)c1ccccc1 | -16.1% |
| O=[N+]([O-])c1ccc(/C=N/n2c(CO)nc3ccccc32)s1 | -1.15% |
| Nc1nc2ccccc2n1/N=C/c1ccc(-c2ccccc2)o1 | 12.6% |
| Cc1ccc(C)c(-n2c3nc(=O)[nH]c(=O)c-3cc3cc([N+](=O)[O-])ccc32)c1 | -45.3% |
| O=C(Nc1ccc(F)c(Cl)c1)c1ccc2c(c1)OCO2 | -8.59% |
| COc1ccccc1N1CCN(/N=C\c2ccccc2)CC1 | 10.1% |
| CC(C)(C)N=Cc1cc(-c2ccccc2)sc1O | -6.91% |
| N#Cc1ccc(-c2cccnc2)nc1SCC(=O)c1ccccc1 | -10.9% |

| SMILES | activity change, negative = viability loss |
| --- | --- |
| COc1ccc(C(=O)Nc2nc3ccc(OC)cc3s2)cc1 | -8.59% |
| CC(=C/c1ccco1)/C=N/N1CCN(c2ccccc2)CC1 | -29.7% |
| CCCN(CC(=O)Nc1ccccc1C)C(=O)CCl | 0.668% |
| Cc1nc(-c2ccccn2)sc1C(=O)Nc1ccc(F)cc1F | -13.2% |
| CC(=O)Nc1cccc2c1Cc1ccccc1-2 | 7.43% |
| COc1ccc(N/C=C\C(=O)c2ccc3ccccc3c2)cc1 | 5.37% |
| Cc1c(NC(=O)c2ccc([N+](=O)[O-])o2)cccc1-c1nc2ncccc2o1 | -46.9% |
| CCN(CC)S(=O)(=O)c1cccc(C(=O)N/N=C(\C)c2ccc(O)cc2O)c1 | -6.57% |
| CCCCCCN1C=CC(=C2C(=O)c3ccccc3C2=O)C=C1 | -33.1% |
| CC(C)CC(=O)NC(c1cccs1)c1ccc2cccnc2c1O (stereo not given) | -34.1% |
| COCCN(C(=O)CCl)C(C(=O)NC1CCCCC1)c1ccccc1C (stereo not given) | -12.2% |
| COc1ccc(/C=C/C(=O)NC(=S)N2CCN(c3ccccc3OC)CC2)cc1 | -5.38% |
| O=C(/C=C/c1ccccc1Cl)NC1CCCCC1 | 5.66% |
| COCCn1c(C)cc(C(=O)CSc2nnc(C)s2)c1C | -11.4% |
| c1ccc(CSc2nnc(-c3ccco3)n2Cc2ccco2)cc1 | -8.61% |
| N#Cc1c(NC(=O)CSc2ncn[nH]2)sc2c1CCCC2 | 5.56% |
| COc1ccc(-c2cc(-c3ccc(OC)c(OC)c3)n[nH]2)c(O)c1 | -23.7% |
| CCCC1=Nc2cc(C(=O)NCCN3CCCC3)ccc2Sc2ccccc21 | -42.8% |
| N#CC(C#N)=C1C=CC=CN1/C(=C\c1ccco1)C(=O)c1ccc(Cl)cc1 | -21.5% |
| O=C(Nc1ccc2c(c1)OCCO2)c1coc2ccccc2c1=O | 2.93% |
| O=C(NCc1ccccc1)NC1(C(=O)Nc2ccc3c(c2)OCCO3)CCCCC1 | 6.86% |
| COc1ccc(N(CC(=O)NCC2CCCO2)S(=O)(=O)c2ccccc2)cc1OC (stereo not given) | 5.1% |
| COc1ccc(/C=N/NC(=O)Cc2cccs2)cc1 | -10.2% |

| SMILES | activity change, negative = viability loss |
| --- | --- |
| CCOC(=O)/C=c1\s/c(=C\c2ccc3cc(OC)ccc3c2)c(=O)n1CC(=O)NCC1CCCO1 (stereo not given) | -29.1% |
| CC(C)(C)C(=O)Cn1ncc(Br)c(Br)c1=O | 0.059% |
| Cc1ccc2c(C(=O)CCl)c(C)[nH]c2c1 | -25.4% |
| Cn1cc(C(=O)CCl)c2ccccc21 | -42.3% |
| COc1ccccc1N1C(=O)N(C(C)=O)C2C1Nc1ccccc1N2C (stereo not given) | -28.2% |
| Cc1cccc(OCc2nc3ccccc3n2C)c1 | 7.63% |
| Cc1nc(NC(=O)C2CC2)sc1C(=O)Nc1ccccc1Cl | 8.3% |
| O=C(CC(=O)c1ccccc1)Nc1ccccc1 | 3.63% |
| CCOc1ccc(N=C(C)C2=C(O)c3ccccc3C2=O)cc1 | -3.12% |
| CCCCOC(=O)Nc1ccc2c(C)cc(=O)oc2c1 | -13.8% |
| COc1ccc(S(=O)NC2CCCCC2)c(OC)c1C (stereo not given) | 2.77% |
| COc1cc(CN2CCC(Cc3ccccc3)CC2)cc(OC)c1OC | 1.19% |
| CCOC(=O)C1(Cc2cccc(OC)c2)CCCN(C(=O)CSC)C1 (stereo not given) | 4.52% |
| CC(C)(C)c1ccc(C(=O)N2CCCCCC2=O)cc1 | 13.2% |
| C=CC[n+]1c(-c2ccc(C)cc2)csc1Nc1ccc(NC(C)=O)cc1 | -13.5% |
| O=C1c2ccccc2C(=O)N1CCOc1ccccc1 | 4.74% |
| CC(C)(C)c1ccc(OCCCNCc2ccccc2)cc1 | -25.9% |
| CCOC(=O)c1cc(-c2ccc(OC)cc2)n[nH]1 | -8.16% |
| COc1ccc(C(=O)Nc2ccc(C)cn2)c(OC)c1 | -36.4% |
| O=C(N/N=C/c1ccccn1)c1cc([N+](=O)[O-])cc([N+](=O)[O-])c1 | -4.85% |
| COc1ccc(N(C(=O)CCl)C(C(=O)NC2CCCCC2)c2cccnc2)cc1 (stereo not given) | 19.2% |
| COc1ccc(C(C(=O)NC2CCCCC2)N(C(=O)CCl)c2ccc(OC)cc2)cc1 (stereo not given) | -18.5% |
| O=C1c2ccccc2S(=O)(=O)N1Cc1nc2ccccc2s1 | -8.25% |

| SMILES | activity change, negative = viability loss |
| --- | --- |
| CCn1c(C)cc(C(=O)CN2C(=O)c3ccccc3S2(=O)=O)c1C | -1.22% |
| CCCC(=O)NC(c1ccc(OC)c(OC)c1)c1cc(Cl)c2cccnc2c1O (stereo not given) | -19.8% |
| O=C(Nc1nc(-c2ccccn2)cs1)c1ccc(F)c(S(=O)(=O)N2CCOCC2)c1 | -3.17% |
| Cn1cc([N+](=O)[O-])c(C(=O)Nc2nc(-c3ccc(Cl)cc3)cs2)n1 | -38.5% |
| CC1CCCCC1NC(=O)/C(C#N)=C/C=C/c1ccccc1[N+](=O)[O-] (stereo not given) | -7.65% |
| OCC1OC(n2cnc3c(NCc4ccco4)ncnc32)C(O)C1O (stereo not given) | 1.75% |
| COc1cccc(/C=N/NC(=O)CN2CC(c3ccccc3)CC2=O)c1OC (stereo not given) | -15.3% |
| CCN1CCc2c(sc(NC(=O)c3ccc(S(=O)(=O)N4CCCCCC4)cc3)c2C(=O)NC)C1 | -6.08% |
| Cc1scc(C(=O)N/N=C/c2ccc([N+](=O)[O-])o2)c1C | -35% |
| O=[N+]([O-])c1ccc(Sc2cc[n+]([O-])c3ccccc23)c([N+](=O)[O-])c1 | -17.9% |
| Cc1ccc(SCCSc2ncccn2)cc1 | -15.8% |
| O=C(O)C1CCN(C(=O)OCc2ccccc2)CC1 | 4.11% |
| COc1cc(C2C(C#N)=C(N)Oc3cc(N(C)C)ccc32)cc2c1OCO2 (stereo not given) | -8.05% |
| O=C(O)c1cc2ccccc2c(N=Nc2cccnc2)c1O | -18.6% |
| Cc1cc(C)c2c(N)c3cccc(C)c3nc2n1 | -41.1% |
| CC(=O)Nc1ccc(-c2nc3ccccc3o2)cc1 | -3.83% |
| OCCNc1c2ccccc2nc2ccccc12 | -43.2% |
| Cc1nn2c(N)c(-c3ccccc3)cnc2c1-c1ccccc1 | -3.35% |
| COc1ccc(-c2nc(-c3ccncc3)no2)cc1OC | 1% |
| C=Cc1ncc(OC)c2c1[nH]c1ccccc12 | -18.9% |
| Cc1ccc(NC(=O)CN(C)C(=O)Cn2ncc(Cl)c(Cl)c2=O)cc1 | -6.4% |
| O=C(/C=C/NNC(=O)c1ccccc1)c1ccc([N+](=O)[O-])cc1 | -16.6% |
| COc1ccc(/C=C/c2cc(C(F)(F)F)on2)cc1 | -11.9% |

| SMILES | activity change, negative = viability loss |
| --- | --- |
| O=[N+]([O-])c1ccc(-n2nnnc2-c2ccccc2)c([N+](=O)[O-])c1 | -20.6% |
| CCN(CC)S(=O)(=O)c1cccc(C(=O)N/N=C/c2ccc([N+](=O)[O-])o2)c1 | -3.68% |
| Cc1cc(C(=O)N/N=C/c2ccc([N+](=O)[O-])o2)c(C)o1 | -26.1% |
| Cc1ccccc1OCC(=O)N/N=C/c1ccc([N+](=O)[O-])o1 | -32.6% |
| Cc1ccc(OCC(=O)N/N=C/c2ccc([N+](=O)[O-])o2)cc1 | -5.93% |
| O=C(N/N=C/c1ccc([N+](=O)[O-])o1)c1cc2ccccc2o1 | -13.3% |
| O=C(CNc1ccc2ccccc2c1)N/N=C/c1ccc([N+](=O)[O-])o1 | -26.6% |
| O=C(CNc1cccc([N+](=O)[O-])c1)N/N=C/c1ccc([N+](=O)[O-])o1 | -37.9% |
| Cc1cc(C)cc(OCC(=O)N/N=C/c2ccc([N+](=O)[O-])o2)c1 | -22.6% |
| O=c1c2ccccc2cnn1CCOc1ccccc1 | -38.8% |
| CC(C)c1nnc(NC(=O)CCC2CCCCC2)s1 | 6.44% |
| c1cc(CSc2nnc(-c3ccc4c(c3)OCO4)o2)ccn1 | -27% |
| COCCNC(=O)/C(C#N)=C/c1cccc(/C=C(\C#N)C(=O)NCCOC)c1 | -33.3% |
| Cc1ccc(C2=NN(C(=O)CCl)C(c3cccs3)C2)o1 (stereo not given) | -37.2% |
| Cc1ccc([N+](=O)[O-])cc1N1C(=O)CS/C1=N\NC(=O)c1cccnc1 | -3.24% |
| CC(=O)COc1ccc2cc(-c3ccccc3)c(=O)oc2c1 | -2.9% |
| O=[N+]([O-])c1ccccc1OCCOc1ccccc1[N+](=O)[O-] | -0.336% |
| CCOC(=O)C1(Cc2ccccc2)CCCN(CCCn2cccn2)C1 (stereo not given) | 8.95% |
| CN(Cc1ccccc1)C1=CC(=[N+]2CCCCC2)CC(C)(C)C1 | -35.9% |
| O=C(NCCNc1ccccc1[N+](=O)[O-])c1cc(F)c(F)cc1Cl | -1.52% |
| N#CC(C#N)=C1C=CC=CN1/C(=C\c1ccco1)C(=O)c1ccc(Br)cc1 | -43% |
| CC(C)N1C(=O)S/C(=C\c2ccc(-c3ccc(Cl)c(C(=O)O)c3)o2)C1=O | -8.81% |
| Cc1cn(CCC(=O)Nc2ccccc2N2CCOCC2)c2ccccc12 | 2.75% |

Reference: PubChem BioAssay AID493240 (Broad Institute, 2011)
